High-throughput results: PubChem BioAssay, Paczesny and Yang Labs, IUPUI and University of Michigan
ST2 IL33 inh – inhibitors of human ST2 (IL1RL1) binding to IL-33, primary screen, biochemical, AlphaLISA. AID 1259354, 2018. AlphaLISA ST2-Fc/biotin-IL-33 interaction, 1 h. Interleukin-1 receptor-like 1 (Homo sapiens), Q01638. 78,000 tested, 2.3% active. inhibition, % for hits at 17 µM; in the data active means inhibition above about 30%
Target sequence (Q01638 whole entry, looked up): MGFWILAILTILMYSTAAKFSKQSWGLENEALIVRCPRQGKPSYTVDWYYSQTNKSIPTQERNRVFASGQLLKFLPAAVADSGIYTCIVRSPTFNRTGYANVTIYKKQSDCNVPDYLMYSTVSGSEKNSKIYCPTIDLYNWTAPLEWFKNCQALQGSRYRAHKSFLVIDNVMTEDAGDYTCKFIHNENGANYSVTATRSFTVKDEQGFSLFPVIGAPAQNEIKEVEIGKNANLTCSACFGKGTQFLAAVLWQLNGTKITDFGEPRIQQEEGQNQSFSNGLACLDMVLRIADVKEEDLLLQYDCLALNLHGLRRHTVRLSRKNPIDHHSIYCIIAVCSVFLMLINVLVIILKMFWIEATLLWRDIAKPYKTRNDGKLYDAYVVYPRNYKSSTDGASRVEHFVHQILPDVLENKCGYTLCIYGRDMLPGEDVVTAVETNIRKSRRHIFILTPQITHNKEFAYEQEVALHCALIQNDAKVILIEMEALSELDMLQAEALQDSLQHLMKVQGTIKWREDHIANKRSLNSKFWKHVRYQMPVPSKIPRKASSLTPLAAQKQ
Active calls of the source: *; i = inactive; ! = repeats disagree. Shown is part of a subset that was picked to be rich in hits.

SMILES | ST2 IL33 inh
O=C(O)Cc1ccccc1[N+](=O)[O-] | i
CN=C(NS(=O)(=O)c1cc(C)ccc1C)c1ccccc1 | i
Cc1cccc(NC2=CC(c3ccc([N+](=O)[O-])cc3)N(c3cccc(C)c3)C2=O)c1 (configuration not stated) | i
Cc1ccc(S(=O)(=O)N2CCC(n3c(C)nc4cccnc43)CC2)cc1C | i
CCc1ccc(CN2CCCC(CO)C2)cc1 (configuration not stated) | i
COc1ccc2nc([C@H]3CCN(C4CCOCC4)C3)[nH]c2c1 | i
O=C(CN1CCN(Cc2ccc(Cl)cc2)C1=O)NC1CCCCCCC1 | i
CCSc1nc(CC(=O)NC(C)C(=O)Nc2cc(F)ccc2C)cs1 (configuration not stated) | i
CCc1cc(C(=O)N2CCC(=O)N(CC3CC3)C(C(C)C)C2)cs1 (configuration not stated) | i
Cc1nonc1OCC(C)(C)Nc1ccc(C(F)(F)F)cc1[N+](=O)[O-] | 36%*
Cc1cccc(NC(=O)CCC2CCCCC2)n1 | i
COc1cccc(-c2ccccc2NC(=O)C2CCN(Cc3ccc4nonc4c3)CC2)c1 | i
CSc1nnnn1-c1ccccc1 | i
C=CCS(=O)(=O)Nc1ccc(OC)cc1 | i
Cc1cccc(N=Cc2cc3c(cc2[N+](=O)[O-])OCO3)c1 | 33%*
O=C(CN1C(=O)/C(=C/c2ccccc2F)Sc2ccccc21)NCCN1CCOCC1 | i
CC1CCN([C@@H]2[C@H](O)[C@H](CO)O[C@@H]2CNC(=O)c2cccs2)CC1 | i
COc1cccc2sc(=NC(=O)c3nc4ccccc4s3)n(C)c12 | i
CC(C)CC(=O)Nc1c(-c2ccc(F)cc2)nc2ccccn12 | i
O=C1NN(c2cccc(Br)c2)C(=O)/C1=C\c1ccccc1 | i
O=C(/C=C(/c1ccccc1)N1CCCCC1)c1ccc([N+](=O)[O-])cc1 | 38%*
O=[N+]([O-])c1cc([N+](=O)[O-])c2c(OCc3ccccc3)nsc2c1 | 43%*
Cc1nc2cc(C(=O)N3CCCC(CO)(Cc4ccccc4)C3)ccc2n1-c1ccccc1 (configuration not stated) | i
CC(=O)c1ccc(N2C(=O)c3ccc(F)cc3C2=O)cc1 | i
Cc1cc(C)c(-n2nnnc2SCc2nc(N)nc(N3CCOCC3)n2)c(C)c1 | i
SMILES | ST2 IL33 inh
Cc1ccc(N(C(=O)Cn2nnnc2N)C2(C(=O)Nc3c(C)cccc3C)CCCCC2)cc1C | i
Oc1oc(-c2ccc(Cl)cc2)nc1C=Nc1ccccn1 | 33%*
Cc1ccc(Nc2cc(C)nc(Nc3ccc(NC(=O)CCC4CCCC4)cc3)n2)cc1 | i
CCn1c(CC2CCNCC2)nn(CC(=O)NCC2CCCO2)c1=O (configuration not stated) | i
CC1(C)C(=O)OC(c2ccc(C3OC(=O)C(C)(C)C(=O)C3(C)C)cc2)C(C)(C)C1=O (configuration not stated) | i
O=C(c1cccc2c1NCCC2)N1CCOC(C(F)(F)F)C1 (configuration not stated) | i
COc1ccc2cc3cc(C(=O)NCCN4CCOCC4)oc3nc2c1 | i
Cc1nn(C)c(C)c1CCC(=O)N1CCCC2(CC1)CN(C)C(=O)O2 (configuration not stated) | i
COc1ccccc1-c1cccc(C(=O)NCCN2CCOC2=O)c1 | 31%*
COc1ccc(CC2SC(=Nc3ccccc3)NC2=O)cc1 (configuration not stated) | 31%*
Cc1cc(C)cc(NC(=O)c2ccc(=O)n(Cc3cccc(F)c3)c2)c1 | i
COc1ccc2[nH]c3c(c2c1)CCn1c-3nc2sc3c(c2c1=N)CCCC3 | 34%*
CCOC(=O)c1c(-c2ccccc2)oc2cc(Br)c(OC)cc12 | i
COc1ccc(/C=c2\sc3nnc(-c4ccccc4Cl)n3c2=O)cc1 | i
COC(=O)c1cc2n(n1)CCN(C(=O)Cn1c(C(C)C)nc3ccccc31)C2 | i
CCc1ccccc1-c1cc(CO)ccn1 | i
O=C(Nc1cccc(S(=O)(=O)c2cccc(NC(=O)c3ccco3)c2)c1)c1ccco1 | i
CCc1ccc(S(=O)(=O)N=C2C=C(Nc3ccccc3)C(=O)c3ccccc32)cc1 | 79%*
CCOc1ccc(Nc2c(OCC)c(=O)c2=O)cc1 | i
COc1ccc(S(=O)(=O)Nc2ccccc2C)cc1 | i
CN(C)C(=NS(=O)(=O)c1ccc(Br)cc1)c1ccccc1 | i
COc1ccc2cc3cc(C(=O)Nc4cc(Cl)ccc4OC)oc3nc2c1 | i
O=C(C[C@@H]1CCNC[C@@H]1Cc1cc(COc2ccccc2)on1)N1CCN(c2ccccc2)CC1 | 42%*
CC(C)n1c(-c2ccccc2)csc1=Nc1ccccc1 | 70%*
COc1ccc(-c2ccnc(N)c2)c(OC)c1 | i
SMILES | ST2 IL33 inh
O=c1cc(CSc2nc3ccccc3c3nc4ccccc4n23)nc2ccccn12 | i
Cc1cc(NCCCN(C)C)n2c(nc3ccccc32)c1C#N | i
CC(C)Oc1cccc(C(=O)C2CCCN(Cc3c[nH]c(=O)[nH]c3=O)C2)c1 (configuration not stated) | i
CC1CCN(c2nc3c(c(=O)n(C)c(=O)n3C)n2Cc2c(F)cccc2Cl)CC1 | i
COc1ccc(Nc2ccc3c4c(ncnc24)-c2ccccc2C3=O)cc1 | i
Cn1cc(C(=O)NC2CCCCCC2)c2c3ccccc3n(C)c2c1=O | i
Cc1noc(C)c1CCC(=O)NC(C)c1cnn(-c2cccc3ccccc23)c1C (configuration not stated) | i
COc1ccc(C=NS(=O)(=O)c2ccccc2)c(OC)c1 | i
CCOc1ccc(NC2=CC(=NS(=O)(=O)c3ccc(OCC)cc3)c3ccccc3C2=O)cc1 | 93%*
Cc1ccc(NC(=O)c2cc3cc(Br)ccc3oc2=N)cc1 | i
Cc1cccc2oc(-c3cccc(N=Cc4cc([N+](=O)[O-])ccc4O)c3)nc12 | i
COc1ccc(-c2noc(CN3CCC(N4C[C@@H](C)O[C@@H](C)C4)CC3)n2)cc1 | i
CC1=C2C(=NO[NH+]2[O-])C(C)=[N+]([O-])[NH+]1[O-] (configuration not stated) | i
N#Cc1cccc(-c2ccc(=O)n3c2[C@@H]2C[C@@H](CN(S(=O)(=O)c4ccccc4C#N)C2)C3)c1 | i
COc1ccc(-c2cc3ccccn3c2)c(OC)c1 | 50%*
O=[N+]([O-])c1cc2c(cc1C=Nc1ccc(O)c(-c3nc4ccccc4o3)c1)OCO2 | 35%*
COc1ccc(C)cc1NC(=O)Nc1c(C)nc2nc[nH]n2c1=O | i
CCOC(=O)C(C)Sc1nc2c(c(=O)n1-c1ccc(Cl)cc1)SCC2 (configuration not stated) | i
CCCc1cnc(C)nc1-c1ccn[nH]1 | i
O=c1[nH]c2ccc(S(=O)(=O)Nc3ccc(Cl)cc3)cc2s1 | i
COc1ccc(-n2nc3c(c2NC(=O)c2ccc(F)cc2)CS(=O)C3)cc1 (configuration not stated) | i
